This is an account of results in PubChem BioAssay (NCI).

The structures appear in SMILES notation. The panel holds about 83,000 compounds, 20% with a hit somewhere; the sample as a whole holds those more often.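 Single-dose data. Exposure time 48 hours. Values below 10 considered active.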 A number with no mark means an inactive call. Calls of active or inactive are those of the source.

In the first experiment the test system is MOLT-4 leukemia. Briefly: NCI-60 one-dose screen, 48 h (100 = growth as untreated, 0 = no growth, -100 = all killed). The following applies: 10 µM unless noted.
On to `CCCCCCC(CC#N)(CCC)CCCC` (centres undefined), for which the growth was 97.5%.

In the case of `COc1ccc(NC(=O)c2ccccc2-c2ccccc2)c(C(N)=O)c1`, the growth was 20%.

Regarding `Cc1ccc(-c2csc(N)n2)cc1`, the growth was 90.3%.

Consider `NS(=O)(=O)c1ccc(N2CC(c3nc4ccccc4[nH]3)CC2=O)cc1` (centres undefined), for which the growth is 96.3%.

Take `Cc1nn(-c2ccccc2)c2nc(N)c(C3=NCCO3)nc12`: the growth was 101%.

For `CCCCNCCCN(CCCC)CCCNCCCC`, the growth was 103%.

With `Oc1c(Cl)cc(Cl)c(Cl)c1Cc1c(O)c(Cl)cc(Cl)c1Cl`, the growth was 11.1%.

For `CSc1nc(Nc2ccc(S(=O)(=O)Nc3ccon3)cc2)c(C#N)c(-c2ccc(Cl)cc2)n1`, the growth was -20.8% (active).

With `O=C(Nc1nc2ccc(OC(F)(F)F)cc2s1)c1ccc(F)cc1`, the growth is 13.8%.

As for `COc1cccc(C=Nc2cc(C(C)C)c(O)cc2C)c1O`, the growth was 98.2%.

`COC(=O)[C@H](Cc1cn(C)cn1)NC(=O)[C@H](Cc1ccccc1)NC(=O)Nc1cc(C(F)(F)F)cc(C(F)(F)F)c1`: the growth was -55% [100 µM] (active).

As for `Cn1c(N2N=C(c3ccc(Cl)cc3)CC2c2ccccc2)nc(-c2ccccc2)c(C#N)c1=O` (centres undefined), the growth is 60.1%.

Take `NC(=NCCCCCCN=C(N)/N=C(\N)Nc1ccc(Cl)cc1)/N=C(\N)Nc1ccc(Cl)cc1`: the growth was 21.2%.

With `Oc1c(N=Nc2nn[nH]n2)ccc2ccccc12`, the growth was 99.2%.

For the compound `Cc1ccc(/C=C/C(=O)c2ccc(F)cc2)s1`, the growth is 11.6%.

Consider `CC[N+](CCCCCCCCCC[N+](CC)(c1ccccn1)c1ccccn1)(c1ccccn1)c1ccccn1`, for which the growth was -8.33% (active).

Regarding `O=C(c1ccc(N2CCOCC2)cc1[N+](=O)[O-])N1CCOCC1`, the growth is 116%.

For `Cc1ccc(-c2c3c(N)nc(-c4ccncc4)nc3nc3c2c(C)nn3-c2ccccc2)cc1`, the growth is 65.3%.

Regarding `COc1cccc(CCN2C(=O)CCC3=C2CCC3=O)c1`, the growth is 105%.

In the case of `CC(=O)c1nn(-c2ccccc2)c(=Nc2ccccc2)cc1C`, the growth was 94.3%.

For the compound `COc1ccc(-c2nc3sc4c(c3c(=O)[nH]2)CCCCCC4)cc1`, the growth was 43.4%.

With `CCOC(=O)/C(=C/CC/C(C)=C/CC/C(C)=C/CCc1ccoc1)CC(=O)N1CCCCC1`, the growth was 0.624% (active).

With `CCCCCCCSc1ncnc2[nH]ncc12`, the growth is 75.4%.

On to `CC1CC=CCC1C1OCC(C)(C)CO1` (centres undefined), for which the growth is 102%.

As to `Cc1[nH]c(=O)[nH]c(=O)c1CCSSCCc1c(C)[nH]c(=O)[nH]c1=O`, the growth is 100%.

As to `CC(NNC(=S)N1CCCCCC1)c1ccc2ccccc2n1` (centres undefined), the growth is 28.3%.

As for `NS(=O)(=O)c1ccc(-n2nc(-c3ccc(Br)cc3)ccc2=O)cc1`, the growth is 92.6% [100 µM].

In the case of `CCOc1cc(CCNS(=O)(=O)c2ccc(C)cc2)c(C(C)=O)cc1OCC`, the growth was 9.64% [100 µM] (active).

On to `CC(=O)N1N=C(c2ccc(Nc3ccnc4cc(Cl)ccc34)cc2)CC1c1ccc(Cl)cc1` (centres undefined), for which the growth is 34.2%.

For the compound `COC(=O)[C@H](Cc1cnc[nH]1)NC(=O)[C@@H](NC(=O)Nc1cc(C(F)(F)F)cc(C(F)(F)F)c1)C(C)C`, the growth was -45.5% [100 µM] (active).

`FC(F)(F)c1ccc(-c2cnc(-c3nn[nH]n3)nc2NC2CCCCCC2)cc1`: the growth was 25.4% [50 µM].

As for `CCCCCc1c(C)[nH]c(/C=C2\N=C(c3ccc[nH]3)C=C2OCc2ccccc2)c1C`, the growth was -57.8% [100 µM] (active).

Take `COc1c(Br)cc(C(c2cc(Br)c(OC)c(Br)c2)c2ccccc2C(=O)O)cc1Br`: the growth is 89.4%.

Consider `CCOC(=O)C(C(=O)OCC)C1CCCCC1`, for which the growth is 102%.

Turning to `N#Cc1ncc(-c2ccc(C(F)(F)F)cc2)c(NC2CCCCCC2)n1`, the growth is 66.8%.

`CCCCCCCC[Si](OCC)(OCC)OCC`: the growth was 95.7%.

On to `C[C@H]1O[C@@H](O[C@H]2[C@@H](O)C[C@H](O[C@H]3[C@@H](O)C[C@H](O[C@H]4CC[C@]5(C)C6CC[C@]7(C)[C@@H](C8=CC(=O)OC8)CC[C@]7(O)C6CC[C@@H]5C4)O[C@@H]3C)O[C@@H]2C)C[C@H](O)[C@@H]1O` (some centres undefined), for which the growth is -36.9% (active).

For the next experiment, the system named is SR leukemia. The experiment is described as above. To be noted: 10 µM unless noted.
For the compound `CCCCCCC(CC#N)(CCC)CCCC` (centres undefined), the growth is 103%.

Take `COc1ccc(NC(=O)c2ccccc2-c2ccccc2)c(C(N)=O)c1`: the growth is 8.17% (active).

On to `Cc1ccc(-c2csc(N)n2)cc1`, for which the growth is 86.3%.

Take `NS(=O)(=O)c1ccc(N2CC(c3nc4ccccc4[nH]3)CC2=O)cc1` (centres undefined): the growth was 95.5%.

Take `Cc1nn(-c2ccccc2)c2nc(N)c(C3=NCCO3)nc12`: the growth was 104%.

On to `CCCCNCCCN(CCCC)CCCNCCCC`, for which the growth is 108%.

With `C1CCC(C(CC2CCCCN2)C2CCCCC2)CC1` (centres undefined), the growth is -39.7% (active).

For `Oc1c(Cl)cc(Cl)c(Cl)c1Cc1c(O)c(Cl)cc(Cl)c1Cl`, the growth is 63.9%.

Regarding `CSc1nc(Nc2ccc(S(=O)(=O)Nc3ccon3)cc2)c(C#N)c(-c2ccc(Cl)cc2)n1`, the growth was -37.8% (active).

For `COc1cccc(C=Nc2cc(C(C)C)c(O)cc2C)c1O`, the growth is 113%.

Consider `COC(=O)[C@H](Cc1cn(C)cn1)NC(=O)[C@H](Cc1ccccc1)NC(=O)Nc1cc(C(F)(F)F)cc(C(F)(F)F)c1`, for which the growth is -39% [100 µM] (active).

With `Cn1c(N2N=C(c3ccc(Cl)cc3)CC2c2ccccc2)nc(-c2ccccc2)c(C#N)c1=O` (centres undefined), the growth is 58.8%.

Take `NC(=NCCCCCCN=C(N)/N=C(\N)Nc1ccc(Cl)cc1)/N=C(\N)Nc1ccc(Cl)cc1`: the growth was 25.1%.

As for `Oc1c(N=Nc2nn[nH]n2)ccc2ccccc12`, the growth is 106%.

As for `Cc1ccc(/C=C/C(=O)c2ccc(F)cc2)s1`, the growth is 10.3%.

As for `CC[N+](CCCCCCCCCC[N+](CC)(c1ccccn1)c1ccccn1)(c1ccccn1)c1ccccn1`, the growth was -19.8% (active).

As to `O=C(c1ccc(N2CCOCC2)cc1[N+](=O)[O-])N1CCOCC1`, the growth was 423%.

For `Cc1ccc(-c2c3c(N)nc(-c4ccncc4)nc3nc3c2c(C)nn3-c2ccccc2)cc1`, the growth was 3.61% (active).

For `COc1cccc(CCN2C(=O)CCC3=C2CCC3=O)c1`, the growth was 102%.

`CC(=O)c1nn(-c2ccccc2)c(=Nc2ccccc2)cc1C`: the growth is 99.3%.

Turning to `COc1ccc(-c2nc3sc4c(c3c(=O)[nH]2)CCCCCC4)cc1`, the growth is 27.9%.

With `CCOC(=O)/C(=C/CC/C(C)=C/CC/C(C)=C/CCc1ccoc1)CC(=O)N1CCCCC1`, the growth is 19.8%.

On to `CCCCCCCSc1ncnc2[nH]ncc12`, for which the growth was 79.3%.

With `CC1CC=CCC1C1OCC(C)(C)CO1` (centres undefined), the growth is 96.4%.

In the case of `Cc1[nH]c(=O)[nH]c(=O)c1CCSSCCc1c(C)[nH]c(=O)[nH]c1=O`, the growth is 79.6%.

`CC(NNC(=S)N1CCCCCC1)c1ccc2ccccc2n1` (centres undefined): the growth is 34.5%.

In the case of `NS(=O)(=O)c1ccc(-n2nc(-c3ccc(Br)cc3)ccc2=O)cc1`, the growth is 21.1% [100 µM].

As to `CCOc1cc(CCNS(=O)(=O)c2ccc(C)cc2)c(C(C)=O)cc1OCC`, the growth is 42.6% [100 µM].

On to `CC(=O)N1N=C(c2ccc(Nc3ccnc4cc(Cl)ccc34)cc2)CC1c1ccc(Cl)cc1` (centres undefined), for which the growth was 2.79% (active).

Take `COC(=O)[C@H](Cc1cnc[nH]1)NC(=O)[C@@H](NC(=O)Nc1cc(C(F)(F)F)cc(C(F)(F)F)c1)C(C)C`: the growth is -37% [100 µM] (active).

Consider `FC(F)(F)c1ccc(-c2cnc(-c3nn[nH]n3)nc2NC2CCCCCC2)cc1`, for which the growth was 15.1% [50 µM].

As to `CCCCCc1c(C)[nH]c(/C=C2\N=C(c3ccc[nH]3)C=C2OCc2ccccc2)c1C`, the growth is -26.1% [100 µM] (active).

Regarding `COc1c(Br)cc(C(c2cc(Br)c(OC)c(Br)c2)c2ccccc2C(=O)O)cc1Br`, the growth is 80.9%.

For the compound `CCOC(=O)C(C(=O)OCC)C1CCCCC1`, the growth was 97.3%.

Turning to `N#Cc1ncc(-c2ccc(C(F)(F)F)cc2)c(NC2CCCCCC2)n1`, the growth was 52.6%.

Consider `CCCCCCCC[Si](OCC)(OCC)OCC`, for which the growth was 79.4%.

For `C[C@H]1O[C@@H](O[C@H]2[C@@H](O)C[C@H](O[C@H]3[C@@H](O)C[C@H](O[C@H]4CC[C@]5(C)C6CC[C@]7(C)[C@@H](C8=CC(=O)OC8)CC[C@]7(O)C6CC[C@@H]5C4)O[C@@H]3C)O[C@@H]2C)C[C@H](O)[C@@H]1O` (some centres undefined), the growth was -32.7% (active).
